Source: PubChem
Sfp PPTase inh: blocks B. subtilis Sfp PPTase activity; Biochemical Sfp PPTase activity, qHTS; Potency, µM, for inactives: largest response in the series, negative = inhibition, hits mostly inhibitors; 310,000 tested, 3.5% active; AID 1490;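 also: the enzyme is Sfp with the accession as filed and its product quenches rhodamine fluorescence; 0% = enzyme reaction without inhibitor and -100% = no enzyme wells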
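Step 1, compound plus 15 nM Sfp-PPTase, 15 min, room temperature. Step 2, add rhodamine-CoA (5 uM) and BHQ-2-YbbR (12.5 uM). Step 3, read 525/598 nm fluorescence at 0 and 30 min.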
rTrxR1 inhibitor: blocks rat thioredoxin reductase 1 | 390,000 tested, 1% active | O89049 | Potency, µM (top dose mostly 114 µM), inactives show top-dose activity change, negative = inhibition, most hits filed as inhibitors | recombinant rTrxR1, NADPH fluorescence consumption, selenite substrate; also: nearly all actives have a fitted effect of over 65% in size
Target sequence (O89049 whole entry, looked up): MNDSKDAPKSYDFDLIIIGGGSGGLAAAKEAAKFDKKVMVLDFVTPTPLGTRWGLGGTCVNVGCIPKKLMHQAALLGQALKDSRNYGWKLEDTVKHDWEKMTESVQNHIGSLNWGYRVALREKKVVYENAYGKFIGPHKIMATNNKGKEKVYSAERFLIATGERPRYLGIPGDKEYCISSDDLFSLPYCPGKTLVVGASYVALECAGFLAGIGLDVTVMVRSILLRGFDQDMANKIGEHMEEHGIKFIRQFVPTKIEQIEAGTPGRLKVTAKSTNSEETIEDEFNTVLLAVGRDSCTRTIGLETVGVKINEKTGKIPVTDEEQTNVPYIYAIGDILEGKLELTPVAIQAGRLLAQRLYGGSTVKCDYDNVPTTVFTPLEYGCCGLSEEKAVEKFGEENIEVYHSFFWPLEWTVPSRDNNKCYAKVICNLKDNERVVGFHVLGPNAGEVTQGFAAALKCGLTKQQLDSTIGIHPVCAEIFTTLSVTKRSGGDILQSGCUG
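Rat TrxR1 (90 nM in the dispensed reagent) was pre-reduced with 400 uM NADPH for 5 min at room temperature, then incubated with compound for 15 min. After 400 uM selenite was added, NADPH fluorescence (Ex 340/Em 450 nm) was followed for 8 min.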
GLS inhibitor: glutaminase GLS (human) inhibition. GLS enzymatic activity, qHTS titration. 410,000 tested, 0.21% active. Potency, µM (doses to about 45.5 µM), for the others: at the highest dose activity change, negative = inhibition, most hits filed as inhibitors. O94925
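hKGA in 45 mM KH2PO4 pH 8.2, 0.02% Tween-20 with pin-transferred compounds; 1 mM L-glutamine (stock) plus glutamate oxidase/HRP/Amplex Red coupling added. Fluorescence read initially and after 30 min at RT.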
KAT2A inh: inhibitors of human GCN5L2 histone acetyltransferase; Q92830; 390,000 tested, 0.21% active; GCN5L2 HAT assay, ThioGlo1 CoA-SH fluorescence; Potency, µM (highest dose often 58.9 µM), without a hit: top-dose activity change, negative = inhibition, most hits filed as inhibitors
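Free CoA generated was detected with ThioGlo1 (50uM) fluorescence at Ex340nm/Em540nm, read immediately and after 20 min at room temperature. Enzyme, 20 nM in HEPES pH 7.5 buffer, saw compounds 15 min before adding 75uM H3(1-25) peptide and 70uM acetyl-CoA.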
VDR inh: blocks the human vitamin D receptor; 400,000 tested, 0.93% active; AID 504847; Potency, µM, inactives show max response, negative = inhibition, hits mostly inhibitors; P11473; VDR-SRC2-3 peptide fluorescence polarization, 2 h
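VDR–SRC2-3 interaction, FP format. Cmpds 23 nl via pintool, brief spin, 2 h ambient incubation.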
TrxR1 substrate: is turned over as a substrate by rat TrxR1 | O89049 | purified TrxR1 substrate turnover, NADPH consumption readout | 390,000 tested, 0.01% active | Potency, µM (top dose mostly 114 µM), for inactives: at the top dose activity change, negative = substrate turnover; also: nearly all actives have a fitted effect of over 50% in size
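Rat TrxR1, dispensed at 90 nM, was prereduced with 400 uM NADPH (final) for 5 min at ~22 deg C, then incubated with compound 15 min before 400 uM selenite. A first-read NADPH fluorescence drop versus no-compound background flagged substrates.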
An asterisk follows results filed as active; ? = inconclusive; · = no result shown; [ ] = dose if it differs, or a comment. Compounds with a hit are over-represented: about 3.8% of the library has one in this group of screens. Calls follow the shape of the dose curve; as a rule, active = well fitted curve in the direction sought with a large enough effect; inconclusive = small, poorly fitted or top-dose-only effect, or another doubt; inactive = no such curve, though single readings can be large; an effect the other way counts as inactive or inconclusive. Unless noted, % is scaled to controls: 0 for no effect and ±100 for the full control effect; potency is read from the fitted curve at half-maximal effect.

SMILES	Sfp PPTase inh	rTrxR1 inhibitor	GLS inhibitor	KAT2A inh	VDR inh	TrxR1 substrate
Cc1[nH][nH]c(=O)c1C(c1ccc(-c2cccc(Cl)c2)o1)c1c(C)[nH][nH]c1=O	45µM*	?	0%	-10%	?	-13%
c1ccc(N2CCN(CCCOc3ccc4c(c3)OCO4)CC2)cc1	-16%	·	·	9%	9%	·
Cc1ccc2nc(SCC(=O)c3c(N)n(C4CC4)c(=O)[nH]c3=O)[nH]c2c1	·	10%	-1%	-14%	19%	-1%
CC(C)C(CC(=O)N1CCCCC1)C1CCOC(C)(C)C1 (stereo not drawn)	-14%	-2%	?	1%	5%	-1%
COCCNC(=O)C(c1cccs1)N(C(=O)Cn1nnc2ccccc21)c1cccc(C(C)=O)c1 (stereo not drawn)	12%	-11%	1%	-5%	-1%	-7%
COc1ccc(CN2CCN(Cc3ccc4ccccc4c3)CC2)cc1OC	?	16%[57.1 µM]	9%	-5%	-24%	10%[57.1 µM]
O=C(O)c1ccccc1NS(=O)(=O)c1ccc(NN=Cc2ccccc2F)c([N+](=O)[O-])c1	·	-13%	12%	?	?	-10%
COc1ccc(OC)c([C@@H]2Nc3ccc(C(=O)O)cc3[C@@H]3C=CC[C@@H]32)c1	·	1%[57.1 µM]	?	-5%	3%	5%[57.1 µM]
N/C(=N\OC(=O)c1csnn1)c1ccc(C(F)(F)F)cc1	56µM*	18%[57.1 µM]	18%	-12%	0%	7%
Cc1ccc(NC(=O)C2CCN(S(=O)(=O)c3ccc4ccccc4c3)CC2)nc1	·	4%[57.1 µM]	4%	-1%	-11%	-5%
COc1ccc(C(=O)c2ccccc2)cc1	0%	0%[57.1 µM]	9%	-6%	11%	4%[57.1 µM]
NS(=O)(=O)c1ccc(NC(=O)CSc2ccccn2)cc1	79µM*	8%[57.1 µM]	2%	-8%	-1%	8%[57.1 µM]
O=C(CSc1ccc(Cl)cc1)Nn1cnnc1	-1%	48%	0%	-2%	71µM*	3%
CC1CN(C2CCN(S(=O)(=O)c3ccccc3)CC2)CC(C)O1 (stereo not drawn)	79µM*	-14%	9%	-1%	-9%	-5%
CCN1CCN(C(c2ccccc2Cl)c2c(O)cc(C)n(Cc3ccco3)c2=O)CC1 (stereo not drawn)	·	8.9µM*	3%	-7%	-18%	3%[57.1 µM]
O=C(OCCN1CCOCC1)c1ccc(OCCN2CCOCC2)cc1	1%	8%[57.1 µM]	2%	1%	8%	13%[57.1 µM]
Fc1ccccc1N1CCN(CCCc2ccccc2)CC1	-16%	29%	-6%	-8%	-2%	4%
O=C(Nc1nc(=O)n(C(=O)C2CC2)s1)c1ccccc1	-6%	-18%	14%	2%	50µM*	-10%
C=CCN1c2ccc(Br)cc2C(=O)CS1(=O)=O	·	7.1µM*	-2%	-18%	-17%	4%
Cc1cc(C)cc(NC2=C(N)C(=O)c3ccccc3C2=O)c1	18%	3%	8%	-9%	89µM*	1%
Cc1cccc(N2CCc3c2nc2ccc(Br)cc2c3N)c1	13µM*	-3%	17%	-10%	-8%	16%
COc1ccc(-c2n[nH]c(C)c2-c2cc(OC)ccc2O)cc1	40µM*	-13%	-6%	-7%	8%	-2%
Cc1nn(-c2ccccc2)c(C)c1C(=O)NCc1ccccc1F	8%	13%	12%	-7%	-1%	2%
O=c1[nH]cc(I)cc1I	22µM*	-52%	-1%	-1%	-10%	0%[57.1 µM]
CCOC(=O)c1cc(-c2ccccc2)nc2nc(N3CCCCC3)sc12	-1%	24%[57.1 µM]	-4%	-20%	4%	46%[57.1 µM]
SMILES	Sfp PPTase inh	rTrxR1 inhibitor	GLS inhibitor	KAT2A inh	VDR inh	TrxR1 substrate
N#Cc1c(N)sc(=S)c2c1CCCC2	32µM*	?	19%	20%	-10%	-17%
Cn1cnc(Sc2ncnc3nc[nH]c23)c1[N+](=O)[O-]	40µM*	-19%	0%	?	9%	9%
Cn1c(=O)c2c(nc(SCC(=O)Nc3ccccc3F)n2Cc2ccccc2F)n(C)c1=O	·	1%	-6%	-1%	11%	-1%
COc1ccccc1C(=O)Oc1ccc2c(c1)O/C(=C\c1ccncc1)C2=O	6%	?	16%	-27%	35µM*	-6%
COc1ccc(-c2cnc(NCc3cc4c(cc3[N+](=O)[O-])OCO4)n2C)cc1	50µM*	-15%	5%	-1%	-2%	-7%
O=C(Oc1ccc(C(=S)N2CCCCC2)cc1)c1ccccc1	22µM*	-10%[57.1 µM]	1%	-3%	1%	-9%[57.1 µM]
O=C(NC1CCC(O)CC1)c1ccc2c(c1)S(=O)(=O)N=C1CCCCCN12 (stereo not drawn)	·	11%	2%	-4%	-8%	3%
CNc1ccc(C(=O)Oc2cc(O/N=[N+](\[O-])N(C)C)c([N+](=O)[O-])cc2[N+](=O)[O-])cc1	?	25µM*	·	·	-4%	-25%
O=C(O)[C@@H]1CSC2(CCSC2)N1 (stereo partly drawn)	45µM*	·	·	-4%	·	·
CCCc1nc2cc(C)c(Br)c(C)n2c1CC1CCCCC1	·	·	-8%	·	·	·
Cc1ccc(C)c(-c2ccc(C(=O)O)o2)c1	112µM*	·	·	-10%[135 µM]	126µM*	·
Oc1ccc(-c2csc(-c3cccnc3)n2)cc1O	?	12%	3.5µM*	-15%	26%	2%
NC[C@H](Cc1ccccc1)NCCCCC1CCCCC1	·	9%	-12%	-2%	-14%	7%
CC(=O)Nc1ccc(NC(=O)c2csc([C@@H]3O[C@H](CO)[C@H](O)[C@H](O)[C@H]3O)n2)cc1	·	·	8%	·	·	·
O=C(Nc1ccc(OCc2cc(=O)n3ccsc3n2)cc1)c1ccc(F)cc1	·	10%	15%	-5%	-13%	8%
Cc1ccc2nc(-c3ccc(NC(=O)CNC4CC4)cc3)sc2c1	-30%	-2%	2%	-3%	1%	34%
O=C(NC(=S)Nc1ccc(CN2CCOCC2)cc1)c1cccc([N+](=O)[O-])c1	45µM*	3%[57.1 µM]	-15%	-1%	-18%	-19%[57.1 µM]
O=[N+]([O-])c1ccc(O)c(C2=NNC(c3ccccc3F)C2)c1 (stereo not drawn)	19%	35µM*	-19%	-20%	79µM*	-1%
COc1cccc(-c2cc(C(=O)Nc3ccc(OC)cc3OC)no2)c1	·	13%	8%	-4%	-7%	21%
